ATG4B inh: blocks human ATG4B protease cleavage of LC3 substrate; Q9Y4P1; ATG4B cleavage of LC3-PLA2, NBD-HPC fluorescence, 1 h; inhibition, % at 8.33 µM; 0.51% of 340,000 active; in the data active = inhibition above about 40%
Target sequence (Q9Y4P1 whole entry, looked up): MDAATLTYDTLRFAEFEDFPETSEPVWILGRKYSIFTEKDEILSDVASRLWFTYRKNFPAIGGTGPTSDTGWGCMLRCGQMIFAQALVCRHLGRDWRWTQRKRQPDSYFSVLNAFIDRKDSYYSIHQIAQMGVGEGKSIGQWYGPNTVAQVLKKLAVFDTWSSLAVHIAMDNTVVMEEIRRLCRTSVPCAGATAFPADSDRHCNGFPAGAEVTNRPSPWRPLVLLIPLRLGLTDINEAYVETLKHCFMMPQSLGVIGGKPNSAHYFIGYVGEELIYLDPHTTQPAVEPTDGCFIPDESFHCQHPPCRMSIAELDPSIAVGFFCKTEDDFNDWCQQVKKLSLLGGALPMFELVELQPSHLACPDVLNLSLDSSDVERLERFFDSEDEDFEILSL
SKKanGAS inh: blocks kanamycin growth of S. pyogenes SKKanGAS strain; BacTiter-Glo, 6 h; inhibition, % at 7.5 µM; 1.3% of 300,000 active;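 active = mean replicate score, as percent of positive control median, at least 50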;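 also: strain carries kanamycin resistance gene driven by streptokinase promoter and grows in 40 µg/ml kanamycin; loss of luminescence reflects streptokinase promoter inhibition or plain growth inhibition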
PfHsp90 set2: inhibits growth of yeast expressing Plasmodium falciparum Hsp90; S. cerevisiae expressing PfHsp90, BacTiter-Glo ATP, 48 h; yeast lacking PDR1 and PDR3 efflux regulators; inhibition, % at 9.4 µM; 0.32% of 310,000 active; AID 504621;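 active = every replicate shows inhibition above about 80%, whatever the replicate mean, limit read from the data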
tim10-1 inh: growth inhibitors of tim10-1 mutant yeast; S. cerevisiae tim10-1 ts strain growth, BacTiter-Glo, 24 h; inhibition, % at 20 µM; 2.2% of 330,000 active; AID 463190;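 active = inhibition of at least 40%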;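 also: mutant grown at 25 °C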
tim23-1 inh: growth inhibitors of tim23-1 mutant yeast; S. cerevisiae tim23-1 growth, BacTiter-Glo luminescence, 24 h; inhibition, % at 20 µM; 1.3% of 330,000 active;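 active = growth inhibition of the mutant yeast at or above 50%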;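 also: temperature-sensitive mutant grown at 25 °C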
TIM10 inh: growth inhibitors of TIM10 yeast strain; S. cerevisiae TIM10 strain growth, BacTiter-Glo luminescence, 24 h; inhibition, % at 10 µM; 1.4% of 330,000 active;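 active = inhibition of 40% or more at the single tested concentration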;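 also: wild-type TIM10 isogenic control strain grown at permissive 25 °C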
tim23-1 confirm: confirmation of tim23-1 mutant yeast growth inhibitors; shares compounds with tim23-1 inh; S. cerevisiae tim23-1 growth, BacTiter-Glo luminescence, 24 h; inhibition, % at 20 µM; 83% of 4,400 active;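 active = inhibition above about 39% in either of two replicate wells at 20 µM, limit read from the data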;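 also: temperature-sensitive tim23-1 mutant grown at 25 °C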
Hits are given with their value; i = inactive; nt = not tested or not shown. Rows were chosen to be rich in hits. Some 4.7% of all compounds tested hit in one or more screens of this group.

SMILES	ATG4B inh	SKKanGAS inh	PfHsp90 set2	tim10-1 inh	tim23-1 inh	TIM10 inh	tim23-1 confirm
CC(C)(C)c1ccc(Oc2ccc(NC(=O)c3cccs3)cn2)cc1	i	i	i	i	i	i	nt
Cc1ccc(CN2CCc3c(OCc4ccc(F)cc4)cccc3C2=O)cc1	i	i	i	i	i	i	nt
COc1cc(/C=C/c2ccc(O)cc2)cc(OC)c1	i	i	i	i	51	i	i
O=c1c(N2CCOCC2)nsn1Cc1ccccc1	i	i	i	i	i	i	nt
Cn1c(=O)c(C(=O)NNC(=O)c2ccccc2Br)c(O)c2ccccc21	i	75	i	i	51	i	i
O=C1/C(=C\c2ccccc2)SC(=S)N1CCC(=O)N1CCCCC1CCO (stereo unspecified)	i	i	i	i	i	i	nt
CO/N=C(\c1nonc1N)N1CCN(c2ccc([N+](=O)[O-])cc2Cl)CC1	i	i	i	i	i	i	nt
CN(C)c1ccc(Nc2nc(-c3cccnc3)cs2)cc1	i	i	i	i	i	i	nt
COc1ccc(Nc2nc(C(=O)NCc3ccco3)cs2)cc1	i	i	i	i	i	i	nt
COc1ccc(-c2nnc(Nc3nc4c(OC)cccc4s3)o2)c(OC)c1	i	i	i	i	i	i	nt
COc1ccc(NC(=S)N2CCCC2)cc1	i	i	i	i	i	i	nt
COC(=O)c1ccc(C)c(NS(=O)(=O)c2cn(C)nc2C)c1	i	i	i	i	i	i	nt
CCCCC(=O)NC(=S)Nc1cccc(Cl)c1N1CCCCC1	i	i	i	i	i	i	nt
Cc1cc([N+](=O)[O-])cc(/C=N/n2c(C)nc3ccccc3c2=O)c1O	i	72	i	i	79	i	66
CCN(c1ccccc1)S(=O)(=O)c1nnc(NC(=O)c2ccco2)s1	i	i	i	i	i	i	nt
O=Cc1sc(Nc2ccccc2)nc1Cl	i	i	i	i	51	i	49
O=S1(=O)CCC(N=Cc2cc(Br)ccc2O)C1 (stereo unspecified)	i	i	i	i	56	i	43
O=C(Nc1ccc(Nc2ccncc2)cc1)c1ccc([N+](=O)[O-])cc1	i	i	i	i	i	i	nt
Cc1ccc(C(=O)NC2CCN(S(=O)(=O)c3ccc(C)cc3)CC2)cc1	i	i	nt	i	i	i	nt
Cc1cccc(C(=O)NNC(=O)c2c(O)c3ccccc3n(C)c2=O)c1	i	88	i	i	67	i	i
Cc1cccc(N2C(=O)c3ccc(Br)cc3C2=O)n1	nt	i	i	i	55.5	i	44.6
FC(F)(F)c1cc(CCN2CCNC[C@@H]2CC2CCCCC2)cc(C(F)(F)F)c1	i	nt	i	i	65	i	48
CC(=O)Nc1cccc(/C(C)=N/Nc2nc3ccccc3s2)c1	i	i	i	i	i	i	nt
CCOC(=O)/C(=C\c1cn(C)c2ccccc12)[N+](=O)[O-]	i	i	i	i	54	i	58
O=C(CCl)Nc1cccc(Oc2ccccc2)c1	i	i	i	i	52	i	i
SMILES	ATG4B inh	SKKanGAS inh	PfHsp90 set2	tim10-1 inh	tim23-1 inh	TIM10 inh	tim23-1 confirm
CCCc1[nH][nH]c(=O)c1C(c1ccc(Br)cc1)C(C#N)C#N (stereo unspecified)	i	i	i	i	59.4	i	i
O=C(c1ccco1)N1CCN(Cc2c(F)cccc2Cl)CC1	i	i	i	i	i	i	nt
COc1ccc(NC(=S)NCCSc2ccc(Cl)cc2)c(OC)c1	i	i	i	i	50.1	i	42.0
O=C1OCCN1C(=O)[C@H]1[C@H](c2ccc(F)cc2)C(c2ccccc2)=NN1c1ccccc1	i	nt	i	i	72	i	i
CN(c1ccc(C(=O)Nc2ccc(CC#N)cc2)cc1)S(C)(=O)=O	i	i	i	i	94	i	i
OC(C#CCN1CCCCCC1)(c1ccccc1)c1cccnc1 (stereo unspecified)	i	i	i	i	i	i	nt
Cc1ccc(S(=O)(=O)N[C@@H](CC(C)C)C(=O)NCc2ccco2)cc1	i	i	i	i	i	i	nt
CCOc1ccc(C(=O)Nc2ccccc2N2CCOCC2)cc1	i	i	i	i	i	i	nt
COc1ccc(Br)cc1-c1nc(CCl)cs1	i	i	i	i	51.4	i	57.1
N#C/C(=C\c1ccc(Sc2nc3ccccc3[nH]2)o1)c1ccccc1	i	i	i	i	51	i	41
Cc1cccc(C(=O)N2CCCC(c3nc(-c4ccc(C)o4)no3)C2)c1 (stereo unspecified)	i	i	i	i	i	i	nt
Cc1nc2c(n1C1CCCCC1)C(=O)c1ccccc1C2=O	i	i	i	i	51	i	40
Oc1c(Br)cc(Br)cc1CNc1cnc2ccccc2c1	i	61	i	i	72	i	65
CCOC(=O)c1sc(/N=C/c2c(O)ccc3ccccc23)cc1C	i	i	i	i	i	i	nt
O=C(N[C@@H](Cc1c[nH]c2ccccc12)C(=O)O)C1CCN(S(=O)(=O)c2ccc(Cl)cc2)CC1	i	i	i	i	i	i	nt
CC(C)Nc1nc(NC(C)C)nc(N(C)C(N)=O)n1	i	i	i	i	i	i	nt
C[C@@H]1C(c2ccccc2)=NN(c2ccc(Br)cc2)[C@H]1C(=O)N1CCOC1=O	i	nt	i	i	59	i	45
COC1=CC(=O)c2ccccc2C1=O	i	nt	i	i	77.6	i	78.6
COc1ccccc1N1CCN(C(=O)CSc2nnc(C)n2C2CC2)CC1	i	nt	i	i	i	i	nt
Cc1ccc(-c2cc(-c3ccccc3)nc(N(C)N)n2)cc1	i	67.9	i	i	56.0	i	53.2
CCOC(=O)Nc1ccc2c(c1)Nc1ccccc1S2	i	i	i	i	62	i	52
Cc1ccc(OCc2cc(C(=O)NC3CCCCC3)no2)cn1	i	i	i	i	51	i	57
O=C(c1ccco1)N1CCN(C(=O)N2c3ccccc3Sc3ccccc32)CC1	i	i	i	i	56.0	i	i
COc1ccc(NC(=O)CNC(=O)c2ccc([N+](=O)[O-])cc2)cc1	i	i	i	i	i	i	nt
Cc1onc(-c2ccccc2)c1C(=O)NC(=S)NNC(=O)c1ccncc1	i	i	i	i	i	i	nt
Cc1cc(C)c(C#N)c(SCC(=O)c2ccccc2)n1	i	i	i	i	i	i	nt
CCN(CCCNC(=O)CCc1nc(-c2ccc(C)cc2)no1)c1cccc(C)c1	i	i	i	i	52	i	43
Cc1ccnc(N2C(=O)c3ccccc3C2Nc2ccccc2Cl)c1 (stereo unspecified)	i	i	i	i	i	i	nt
COc1cccc(C(=O)Nc2cccc3ccccc23)c1OC	i	i	i	i	i	i	nt
C=Cc1cccc(NC(=O)c2ccc(NC(=O)c3ccco3)cc2)c1	i	i	i	i	51	i	38
